Results as given in PubChem BioAssay AID1159580 (chemical genetic matrix, 2015).
Several values for one entry are separate records, joined by “and”; a condition that tells them apart may be missing. Equal values may be shown once. About 2,000 (36%) of roughly 5,500 compounds were called active. Roughly 18% stayed inconclusive and do not appear here. No stated cut-off is given here; in the data, active means normalized growth mostly below about 0.91 (no sharp cut-off); inconclusive means no clear call, values can overlap the other calls; inactive means mostly above about 0.92. The list shows a part of the results. A structure can be active in one record and inactive in another.

Experiment: chemical genetic growth profiling, strain panel (AID 1159580);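 further: tested at 20 µM; growth read once vehicle control cultures reached saturation at 30 °C; 1 = growth at the plate median or of vehicle wells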
Conditions: growth OD
[1] = S. cerevisiae deletion strains, locus YAL013W, strain DEP1, stronger effect = lower value
[2] = S. cerevisiae deletion strains, locus YAL040C, strain CLN3, stronger effect = lower value
[3] = S. cerevisiae deletion strains, locus YCL061C, strain MRC1 (second series), stronger effect = lower value
[4] = S. cerevisiae deletion strains, locus YDR363W, strain ESC2, stronger effect = lower value
[5] = S. cerevisiae deletion strains, locus YER002W, strain NOP16, stronger effect = lower value
[6] = S. cerevisiae deletion strains, locus YGR078C, strain PAC10, stronger effect = lower value
[7] = S. cerevisiae deletion strains, locus YMR263W, strain SAP30, stronger effect = lower value
[8] = S. cerevisiae deletion strains, locus YMR307W, strain GAS1, stronger effect = lower value
[9] = S. cerevisiae deletion strains, locus YNL153C, strain GIM3, stronger effect = lower value
[10] = S. cerevisiae deletion strains, locus YNL175C, strain NOP13, stronger effect = lower value
[11] = S. cerevisiae deletion strains, locus YNL197C, strain WHI3, stronger effect = lower value
[12] = S. cerevisiae deletion strains, locus YNL224C, strain SQS1, stronger effect = lower value
[13] = S. cerevisiae deletion strains, locus YNL322C, strain KRE1, stronger effect = lower value
[14] = S. cerevisiae deletion strains, locus YOR083W, strain WHI5 (second series), stronger effect = lower value
[15] = S. cerevisiae deletion strains, locus YPL055C, strain LGE1, stronger effect = lower value

Measured: normalized growth

COC(=O)c1c(-c2cc(OC)c(OC)c(OC)c2)c2ccnc(OCc3ncccn3)c2c(=O)n1Cc1ccnc(C)c1
inactive: [1] 1 | [2] 0.889 | [3] 1.01 | [4] 1.01 | [5] 1 | [6] 1.01 | [7] 1.01 | [8] 1.01 | [9] 1.01 | [10] 1 | [11] 0.989 | [12] 0.993 | [13] 1.01 | [14] 0.999 | [15] 1.01

Cc1cc(O)c2c(c1)C(=O)c1cc(O)cc(O)c1C2=O
0.968 (inactive) and 0.787 (active): [7]
inactive: S. cerevisiae deletion strains, locus YBR021W, strain FUR4, stronger effect = lower value 0.914 | S. cerevisiae deletion strains, locus YBR229C, strain ROT2, stronger effect = lower value 0.923 | [3] 0.986 | [4] 1.02 | S. cerevisiae deletion strains, locus YIL073C, strain SPO22, stronger effect = lower value 0.959 | S. cerevisiae deletion strains, locus YOL012C, strain htz1 0.486 | S. cerevisiae deletion strains, locus YPL241C, strain CIN2, stronger effect = lower value 0.986
0.998 (inactive) and 0.795 (active): S. cerevisiae deletion strains, locus YJR075W, strain HOC1, stronger effect = lower value
active: [1] 0.868 | [2] 0.749 | S. cerevisiae deletion strains, locus YCL029C, strain bik1, stronger effect = lower value 0.734 | S. cerevisiae deletion strains, locus YDL035C, strain GPR1, stronger effect = lower value 0.699 | S. cerevisiae deletion strains, locus YDL074C, strain BRE1, stronger effect = lower value 0.56 | S. cerevisiae deletion strains, locus YDL101C, strain DUN1, stronger effect = lower value 0.732 | S. cerevisiae deletion strains, locus YDL134C, strain PPH21, stronger effect = lower value 0.783 | S. cerevisiae deletion strains, locus YDL185W, strain tfp1, stronger effect = lower value 0.795 | S. cerevisiae deletion strains, locus YDL192W, strain arf1, stronger effect = lower value 0.393 | S. cerevisiae deletion strains, locus YDR101C, strain arx1, stronger effect = lower value 0.584 | S. cerevisiae deletion strains, locus YDR162C, strain NBP2, stronger effect = lower value 0.483 | S. cerevisiae deletion strains, locus YDR318W, strain mcm21, stronger effect = lower value 0.712 | S. cerevisiae deletion strains, locus YDR388W, stronger effect = lower value 0.471 | S. cerevisiae deletion strains, locus YDR502C, strain sam2, stronger effect = lower value 0.56 | S. cerevisiae deletion strains, locus YEL061C, strain CIN8, stronger effect = lower value 0.745 | [5] 0.749 | S. cerevisiae deletion strains, locus YER110C, stronger effect = lower value 0.671 | S. cerevisiae deletion strains, locus YER155C, strain BEM2, stronger effect = lower value 0.716 | S. cerevisiae deletion strains, locus YER167W, strain BCK2, stronger effect = lower value 0.674 | S. cerevisiae deletion strains, locus YGL078C, strain dbp3, stronger effect = lower value 0.789 | S. cerevisiae deletion strains, locus YGL086W, strain mad1, stronger effect = lower value 0.645 | S. cerevisiae deletion strains, locus YGL248W, strain PDE1, stronger effect = lower value 0.853 | [6] 0.723 | S. cerevisiae deletion strains, locus YGR135W, strain pre9, stronger effect = lower value 0.741 | S. cerevisiae deletion strains, locus YGR229C, strain SMI1, stronger effect = lower value 0.338 | S. cerevisiae deletion strains, locus YGR252W, strain gcn5, stronger effect = lower value 0.415 | S. cerevisiae deletion strains, locus YHR030C, strain SLT2, stronger effect = lower value 0.629 | S. cerevisiae deletion strains, locus YHR079C, strain IRE1 (second series), stronger effect = lower value 0.854 | S. cerevisiae deletion strains, locus YHR094C, strain hxt1, stronger effect = lower value 0.673 | S. cerevisiae deletion strains, locus YHR129C, strain ARP1, stronger effect = lower value 0.705 | S. cerevisiae deletion strains, locus YHR200W, strain rpn10, stronger effect = lower value 0.75 | S. cerevisiae deletion strains, locus YIL066C, strain RNR3, stronger effect = lower value 0.688 | S. cerevisiae deletion strains, locus YIL125W, strain kgd1, stronger effect = lower value 0.842 | S. cerevisiae deletion strains, locus YIR030C, strain dcg1, stronger effect = lower value 0.635 | S. cerevisiae deletion strains, locus YJL095W, strain BCK1, stronger effect = lower value 0.475 | S. cerevisiae deletion strains, locus YJL134W, strain LCB3, stronger effect = lower value 0.907 | S. cerevisiae deletion strains, locus YJL168C, strain set2, stronger effect = lower value 0.818 | S. cerevisiae deletion strains, locus YJL187C, strain SWE1 (second series), stronger effect = lower value 0.69 | S. cerevisiae deletion strains, locus YJR043C, strain POL32, stronger effect = lower value 0.708 | S. cerevisiae deletion strains, locus YKL009W, strain mrt4, stronger effect = lower value 0.753 | S. cerevisiae deletion strains, locus YKL068W, stronger effect = lower value 0.857 | S. cerevisiae deletion strains, locus YKL085W, strain MDH1 (second series), stronger effect = lower value 0.795 | S. cerevisiae deletion strains, locus YKL085W, strain MDH1, stronger effect = lower value 0.795 | S. cerevisiae deletion strains, locus YKL190W, strain CNB1, stronger effect = lower value 0.823 | S. cerevisiae deletion strains, locus YKR001C, strain vps1, stronger effect = lower value 0.309 | S. cerevisiae deletion strains, locus YLR039C, strain RIC1, stronger effect = lower value 0.313 | S. cerevisiae deletion strains, locus YLR058C, strain SHM2, stronger effect = lower value 0.834 | S. cerevisiae deletion strains, locus YLR102C, strain apc9, stronger effect = lower value 0.837 | S. cerevisiae deletion strains, locus YLR262C, strain YPT6, stronger effect = lower value 0.383 | S. cerevisiae deletion strains, locus YLR268W, strain sec22, stronger effect = lower value 0.474 | S. cerevisiae deletion strains, locus YLR330W, strain CHS5, stronger effect = lower value 0.708 | S. cerevisiae deletion strains, locus YLR342W, strain FKS1 (second series), stronger effect = lower value 0.553 | S. cerevisiae deletion strains, locus YLR371W, strain rom2, stronger effect = lower value 0.612 | S. cerevisiae deletion strains, locus YLR418C, strain cdc73, stronger effect = lower value 0.324 | S. cerevisiae deletion strains, locus YML016C, strain PPZ1, stronger effect = lower value 0.916 | S. cerevisiae deletion strains, locus YML032C, strain rad52, stronger effect = lower value 0.6 | S. cerevisiae deletion strains, locus YML124C, strain tub3, stronger effect = lower value 0.724 | S. cerevisiae deletion strains, locus YMR078C, strain ctf18, stronger effect = lower value 0.776 | S. cerevisiae deletion strains, locus YMR223W, strain ubp8, stronger effect = lower value 0.643 | [8] 0.8 and 0.335 | S. cerevisiae deletion strains, locus YNL067W, strain RPL9B, stronger effect = lower value 0.782 | S. cerevisiae deletion strains, locus YNL128W, strain TEP1, stronger effect = lower value 0.713 | [9] 0.439 and 0.847 | [10] 0.732 | [11] 0.727 | [12] 0.861 | S. cerevisiae deletion strains, locus YNL233W, strain BNI4, stronger effect = lower value 0.63 | S. cerevisiae deletion strains, locus YNL250W, strain rad50, stronger effect = lower value 0.73 | S. cerevisiae deletion strains, locus YNL271C, strain bni1, stronger effect = lower value 0.782 | S. cerevisiae deletion strains, locus YNL298W, strain CLA4, stronger effect = lower value 0.716 | S. cerevisiae deletion strains, locus YNL307C, strain MCK1, stronger effect = lower value 0.59 | [13] 0.832 | S. cerevisiae deletion strains, locus YNR052C, strain pop2, stronger effect = lower value 0.218 | S. cerevisiae deletion strains, locus YOL147C, strain pex11, stronger effect = lower value 0.402 | S. cerevisiae deletion strains, locus YOR061W, strain CKA2, stronger effect = lower value 0.834 | S. cerevisiae deletion strains, locus YOR069W, strain VPS5, stronger effect = lower value 0.796 | [14] 0.422 | S. cerevisiae deletion strains, locus YOR136W, strain idh2, stronger effect = lower value 0.661 | S. cerevisiae deletion strains, locus YOR144C, strain elg1, stronger effect = lower value 0.759 | S. cerevisiae deletion strains, locus YOR184W, strain ser1, stronger effect = lower value 0.299 | S. cerevisiae deletion strains, locus YOR316C, strain cot1, stronger effect = lower value 0.83 | [15] 0.556 | S. cerevisiae deletion strains, locus YPR119W, strain clb2, stronger effect = lower value 0.808 | S. cerevisiae deletion strains, locus YPR141C, strain kar3, stronger effect = lower value 0.868 | S. cerevisiae deletion strains, locus YPR163C, strain tif3, stronger effect = lower value 0.403 | S. cerevisiae deletion strains, locus YPR167C, strain met16, stronger effect = lower value 0.708 | S. cerevisiae deletion strains, strain wtn01, stronger effect = lower value 0.608 | S. cerevisiae strains, strain wild type, stronger effect = lower value 0.715
